# RE007 growth inh – less growth of the S. pombe RE007 Vpr strain; S. pombe RE007 Vpr strain, BacTiter-Glo ATP luminescence, 24 h; Potency, µM (highest dose often 92.2 µM), for the others: at the highest dose activity change, negative = less growth, usual class: inhibitors; AID 651644; hit rate 0.21% among 360,000; active = well fitted falling curve with a large enough effect; inconclusive = small, poorly fitted or top-dose-only effect; inactive = no such curve, though single readings can be large or run the other way; note: potency is the fitted concentration of half-maximal effect; % is set by controls: 0 for no effect and ±100 for the full control effect; nearly all actives have a fitted effect of over 50% in size
#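 Fission yeast strain RE007, carrying one chromosomally integrated HIV-1 vpr copy, was seeded at OD 0.01 in PMG+AL medium with 23 nL pinned compound. After 24 h at 30 °C and 99% humidity, viability was read by BacTiter-Glo luminescence.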
# AmpC detergent – AmpC beta-lactamase inhibition with detergent present | P00811 | AmpC hydrolysis of nitrocefin, absorbance 480 nm, 0.01% Triton | Potency, µM (titrated, usually from 114 µM), for inactives: top-dose activity change, negative = inhibition, most hits filed as inhibitors | hit rate 0.041% among 370,000;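 note: potency is the fitted concentration of half-maximal effect; 0% = no-compound wells and -100% = no-enzyme wells; nearly all actives have a fitted effect of over 25% in size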
# Target sequence (P00811 whole entry, looked up): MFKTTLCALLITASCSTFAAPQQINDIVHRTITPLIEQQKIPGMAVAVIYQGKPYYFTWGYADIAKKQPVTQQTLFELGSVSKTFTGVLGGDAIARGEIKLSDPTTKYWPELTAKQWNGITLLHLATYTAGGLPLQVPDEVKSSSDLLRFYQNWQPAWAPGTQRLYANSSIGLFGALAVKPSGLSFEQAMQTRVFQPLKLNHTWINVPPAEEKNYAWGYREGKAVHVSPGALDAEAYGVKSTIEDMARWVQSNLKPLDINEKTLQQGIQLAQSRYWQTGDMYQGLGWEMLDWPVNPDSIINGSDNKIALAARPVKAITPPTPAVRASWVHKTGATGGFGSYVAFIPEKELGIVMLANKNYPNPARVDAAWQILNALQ
#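 20 mM phosphate pH 7.0 + 0.01% (detergent screen) or 0.0001% Triton X-100; 5.3 nM AmpC reagent; cpd preinc 15 min RT; nitrocefin (800 uM stock) to start; A480 q20 s × 4 min; Activity was normalised to no-enzyme and no-compound control wells.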
# AmpC inh no detg – inhibitors of E. coli AmpC beta-lactamase without detergent. hit rate 0.52% among 330,000. AmpC nitrocefin hydrolysis, absorbance 480 nm, 0.0001% Triton. Potency, µM (highest dose often 57.1 µM), for inactives: at the highest dose activity change, negative = inhibition, hits mostly inhibitors. P00811;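 note: potency is the fitted concentration of half-maximal effect; plate controls were no compound for no effect and no enzyme for full effect; nearly all actives have a fitted effect of over 20% in size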
#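 20 mM phosphate pH 7.0 + 0.01% (detergent screen) or 0.0001% Triton X-100; 5.3 nM AmpC reagent; cpd preinc 15 min RT; nitrocefin (800 uM stock) to start; A480 q20 s × 4 min; Activity was normalised to no-enzyme and no-compound control wells.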
# SARS PLpro yeast-1 – blocks SARS-CoV papain-like protease in a yeast assay. S. cerevisiae expressing SARS-CoV PLpro, growth rescue. Potency, µM (top dose mostly 32.9 µM), for the others: top-dose activity, positive = growth rescue, actives largely listed as activators. hit rate 0.19% among 330,000; calls by dose curve; note: potency is the fitted concentration of half-maximal effect; 0% is about no effect; nearly all actives have a fitted effect of over 55% in size
# Sm TGR inh – S. mansoni TGR enzyme inhibition; purified TGR, DTNB reduction, TNB absorbance 405 nm; Potency, µM (series often up to 114 µM), inactives show top-dose activity change, negative = inhibition, most hits filed as inhibitors; Q962Y6; hit rate 3% among 360,000; note: potency is the fitted concentration of half-maximal effect; % is set by controls: 0 for no effect and ±100 for the full control effect; nearly all actives have a fitted effect of over 60% in size
#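 TGR 20 nM + NADPH 100 uM (dispensed conc.), cpd preinc 15 min RT; start with NADPH (500 uM addition) then DTNB (15 mM addition). Kinetic TNB absorbance, 405 nm filter. Four-parameter Hill fit across titration.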
# TbPYK inhibitor – T. brucei pyruvate kinase inhibition; Potency, µM (titrated, usually from 76.8 µM), inactives show top-dose activity, negative = inhibition, most hits filed as inhibitors; hit rate 0.12% among 410,000; TbPYK enzyme, Kinase-Glo Plus ATP luminescence, 45 min; Q57TT1; note: potency is the fitted concentration of half-maximal effect; % is set by controls: 0 for no effect and ±100 for the full control effect; nearly all actives have a fitted effect of over 50% in size
#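 Enzyme and substrate buffer are dispensed first and compound is pin-transferred. ADP at 130 uM final then starts the reaction, which runs 45 min at room temperature. Detection reagent is added for 10 min before luminescence is imaged.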
# SARS PLpro yeast-2 – Inhibits SARS-CoV PLP in yeast, hit validation; shares compounds with SARS PLpro yeast-1; yeast expressing SARS-CoV PLpro, growth phenotype rescue; calls only; hit rate 19% among 1,000; call rule not given here
# * = called active by the depositor; i = inactive; ? = inconclusive; . = no result shown; + = active, no number; ! = not confirmed by another sample; [ ] = dose if it differs, or a comment. Most compounds without a hit are left out; they make up all but 3.3% or so of the library. Unless noted, calls come from the whole dose curve; as a rule, active = well fitted curve in the direction sought with a large enough effect; inconclusive = small, poorly fitted or top-dose-only effect, or another doubt; inactive = no such curve, though single readings can be large; an effect the other way counts as inactive or inconclusive.
SMILES,RE007 growth inh,AmpC detergent,AmpC inh no detg,SARS PLpro yeast-1,Sm TGR inh,TbPYK inhibitor,SARS PLpro yeast-2
Cc1cccc(C(=O)Nc2ccccc2OCc2cc(=O)n3ccccc3n2)c1,.,-2%,.,.,-1%,7%,.
Cc1ccc(NC(=O)N2CCC(CN3CCCCC3)CC2)c(Cl)c1,.,6%,.,.,7%,2%,.
S=C(NCCc1ccccc1)NCCc1ccccc1,6%,-4%,-21%,-34%,3%,-8%,.
COc1ccc(Cl)cc1NS(=O)(=O)c1cn(C)nc1C,-12%,5%,3%,?,-1%,11%,i
CN(C)c1cccc(C(=O)N/N=C/c2ccsc2)c1,-12%,-9%,-28%,20µM*,-18%,-5%,i
Cn1cc(C(=O)Nc2ccc(Cl)cc2)c(C(F)(F)F)n1,2%,2%,-22%,10%,.,-2%,.
CCCCN1CNC(=S)N(Cc2ccccc2)C1,18%,-9%,-17%,?,0%,1%,i
O=C(CNS(=O)(=O)c1ccc(F)cc1)Nc1ccc(C(F)(F)F)cc1,1%,-1%,-13%,-6%,-3%,-3%,.
O=C(CN1C(=O)C2(SCC(=O)N2c2cccc(F)c2)c2ccccc21)NCCc1ccccc1 (stereo not drawn),.,1%,.,.,-3%,4%,.
CCOc1ccc(OCCC(=O)N(CCCOC)c2c(N)n(Cc3ccccc3)c(=O)[nH]c2=O)cc1,-23%,?,44%,?,6%,2%,i
C(=N\Nc1nncc2ccccc12)/c1ccccn1,?,-7%,-5%,13µM*,-6%,-15%,i
CCOc1ccc(Nc2oc(-c3cccc(Cl)c3)nc2C#N)cc1,7%,-8%,-46%,?,?,-11%,?
O=C(COC(=O)c1cc(-c2ccccc2)nc2c(Cl)cccc12)c1ccc(F)cc1,.,20%,.,.,-3%,0%,.
Cc1ccc2c(c1)N(C(=O)N1CCC(C(=O)NCc3ccco3)CC1)CC(C)O2 (stereo not drawn),.,17%,.,.,3%,2%,.
COc1cccc(N2CCN(C(=O)CN3CCSc4ccc(S(=O)(=O)N(C)C)cc43)CC2)c1,.,-6%,.,.,0%,4%,.
CC(C)C(=O)Nc1cccc(C(=O)Nc2nnc(C(C)(C)C)s2)c1,6%,-7%,-12%,?,5%,-2%,i
Cc1ccc2cccc(NC(=O)COc3ccccc3[N+](=O)[O-])c2n1,.,21%,.,.,1%,4%,.
c1cncc(-c2ccc3ncnc(NCc4ccc5c(c4)OCO5)c3c2)c1,.,?,-48%,4%,5%,0%,i
COc1cc(C(=O)NCC(=O)N/N=C(/C)c2cccs2)cc(OC)c1OC,6%,-4%,6%,?,6%,4%,i
CN1/C(=C\C(=S)NC(=O)c2ccccc2Cl)C(C)(C)c2ccccc21,0%,-1%,-34%,?,-3%,-9%,+
O=C(Nc1nnc(C2CC2)o1)c1ccc(S(=O)(=O)N2CCc3ccccc3C2)cc1,-18%,?,-25%,?,0%,6%,?
COc1cc(NC(=O)c2cc(Cl)ccc2Cl)ccc1NC(=O)c1cc2ccccc2o1,.,12%,.,.,0%,-2%,.
Cc1ccc(CN2CCN(/N=C/c3ccc(C(F)(F)F)cc3)CC2)c(C)c1,-27%,?,-12%,?,-2%,-7%,i
Cc1noc(-c2ccc(N3CCC(C)CC3)c([N+](=O)[O-])c2)n1,.,-9%,.,.,-10%,6%,.
O=[N+]([O-])c1ccc(/C=N/N2CCN(c3ccncc3S(=O)(=O)N3CCCCC3)CC2)cc1,20%,?,-29%,3.2µM*,0%,-8%,i
SMILES,RE007 growth inh,AmpC detergent,AmpC inh no detg,SARS PLpro yeast-1,Sm TGR inh,TbPYK inhibitor,SARS PLpro yeast-2
CN(C)c1ccc(C(=O)Nc2c(C(=O)NC(C)(C)C)oc3ccccc23)cc1,.,22%,.,.,9%,-10%,.
Cc1c(C)c2c(C)[nH]nc2oc1=O,-17%,-2%,-5%,?,3%,0%,i
CN1C(=O)SC(Nc2cccc3ccccc23)C1=O (stereo not drawn),-24%,2%,-26%,13µM*,0%,-1%,i
COc1ccc(-c2[nH]c(-c3ccccc3)nc2SCC(=O)Nc2ccc3c(c2)OCO3)cc1,.,-8%,.,.,?,-12%,.
CC(C)c1ccc(NC(=O)C2CCCN2S(=O)(=O)c2ccc3nc(-c4ccccc4)[nH]c3c2)cc1 (stereo not drawn),.,-4%,.,.,-15%,2%,.
Cc1ccc(/C=C/C(=O)c2ccccc(=O)c2O)cc1C,?,?,-33%,?,32µM*,-10%,?
CCC(=NCc1ccco1)c1c(O)n(-c2ccc(OC)cc2)c(=O)[nH]c1=O,-3%,5%,-14%,-2%,-34%,11%,.
O=S(=O)(c1ccc(Cl)cc1)c1ccccn1,2%,-11%,-20%,3%,-8%,5%,.
CCOC(=O)C1Nc2ccc(C)cc2C2C=CCC12 (stereo not drawn),-4%,.,.,.,.,-13%,.
C[C@@H]1O[C@@H](O[C@H]2C[C@@H](O)[C@]3(CO)[C@H]4[C@H](O)C[C@]5(C)[C@@H](C6COC(=O)C6)CC[C@]5(O)[C@@H]4CC[C@]3(O)C2)[C@H](O)[C@H](O)[C@H]1O (stereo partly drawn),1%[18.4 µM],-8%,2%,?,1%,5%,i
CCN1CCc2c(sc(NC(=O)Nc3ccc(Cl)c(Cl)c3)c2C(N)=O)C1,0%,-6%,46%,?,-10%,-13%,i
O=C1c2ccccc2C(=O)N1CCSc1ncn[nH]1,-1%,-12%,-14%,0%,-2%,0%,.
CC(=C1C(=O)c2ccccc2C1=O)N1CCN(C/C=C/c2ccccc2)CC1,-19%,-2%,-12%,-1%,?,-21%,.
COc1ccc(NC(=S)NN2C(C)CCCC2C)cc1 (stereo not drawn),-11%,-2%,-20%,13µM*,4%,-13%,+

# Source: PubChem BioAssay
